Screening data as filed in PubChem.
Compounds with a hit are over-represented: about 18% of the library has one in this group of screens.
TDP1 cell noCPT: qHTS for Inhibitors of human tyrosyl-DNA phosphodiesterase 1 (TDP1): qHTS in cells in absence of CPT. DT40 Tdp1-/- hTDP1 cells, no CPT, ATP luminescence, 48 h. Potency, µM (series often up to 46.2 µM), for the others: at the top dose activity change, negative = growth inhibition, most hits filed as inhibitors. actives 15% (n = 420,000); also: potency is read from the fitted curve at half-maximal effect; % is scaled to controls: 0 for no effect and ±100 for the full control effect; nearly all actives have a fitted effect of over 55% in size
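Cells were dispensed at 400 per well, compounds added by pin tool, plates incubated ≥48 hr at 37 °C, then CellTiter-Glo added for 30 min at room temperature before luminescence reading. Line: DT40 Tdp1-/- complemented with hTDP1; camptothecin omitted.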
TDP1 inh: TDP1 (human) enzyme inhibition | Q9NUW8 | actives 0.28% (n = 350,000) | Potency, µM (top dose mostly 130 µM), inactives show top-dose activity change, negative = inhibition, actives largely listed as inhibitors | AID 485290 | recombinant TDP1, AlphaScreen DNA substrate cleavage; also: potency is read from the fitted curve at half-maximal effect; % is scaled to controls: 0 for no effect and ±100 for the full control effect; nearly all actives have a fitted effect of over 40% in size
Target sequence (Q9NUW8 whole entry, looked up): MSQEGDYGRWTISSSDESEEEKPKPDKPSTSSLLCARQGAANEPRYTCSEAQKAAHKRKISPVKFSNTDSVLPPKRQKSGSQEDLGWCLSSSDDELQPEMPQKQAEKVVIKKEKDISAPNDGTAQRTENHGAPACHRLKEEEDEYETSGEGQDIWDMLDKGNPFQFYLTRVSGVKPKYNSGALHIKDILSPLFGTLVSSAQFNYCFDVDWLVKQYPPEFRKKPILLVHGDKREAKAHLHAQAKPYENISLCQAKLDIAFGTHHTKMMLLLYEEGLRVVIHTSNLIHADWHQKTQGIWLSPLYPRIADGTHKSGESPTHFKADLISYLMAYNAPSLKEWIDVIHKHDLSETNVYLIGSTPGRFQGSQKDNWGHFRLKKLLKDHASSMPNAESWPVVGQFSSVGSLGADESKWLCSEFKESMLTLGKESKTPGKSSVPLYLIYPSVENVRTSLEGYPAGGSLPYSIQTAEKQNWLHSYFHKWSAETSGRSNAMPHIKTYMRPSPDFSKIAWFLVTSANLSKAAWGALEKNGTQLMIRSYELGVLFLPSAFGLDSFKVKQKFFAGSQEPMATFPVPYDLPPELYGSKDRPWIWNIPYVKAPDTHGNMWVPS
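AlphaScreen read-out: signal falls as enzyme removes the 3' tyrosine-FITC from a 5'-biotinylated DNA oligo (15 nM, 5 min, RT). Enzyme was E. coli-made recombinant Tdp1 at 1 nM, exposed to compound for 15 min beforehand; beads 10 ug/ml, 10 min.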
TDP1 cell CPT: DT40-hTDP1 cell growth loss with CPT; chicken DT40 Tdp1-/-;hTDP1 cells + 20 nM CPT, ATP luminescence, 48 h; Potency, µM (highest dose often 46.2 µM), inactives show at the highest dose activity change, negative = growth inhibition, usual class: inhibitors; actives 12% (n = 420,000); AID 686979; also: potency is read from the fitted curve at half-maximal effect; % is scaled to controls: 0 for no effect and ±100 for the full control effect; nearly all actives have a fitted effect of over 55% in size
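Chicken DT40 Tdp1-/- cells stably complemented with human TDP1 were seeded at 400 cells/well in medium containing 20 nM camptothecin, exposed to pin-transferred compounds, and grown at 37 °C for at least 48 hr. Viability was read as ATP luminescence.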
HepG2 tox: kills HepG2 cells in TGF-b inhibitor counter-screen | actives 0.76% (n = 410,000) | Potency, µM (series often up to 46.1 µM), for inactives: top-dose activity change, negative = cytotoxicity, actives largely listed as cytotoxic | HepG2 CAGA-GFP viability, ATP luminescence, 18 h | AID 588856; also: potency is read from the fitted curve at half-maximal effect
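CellTiter-Glo luminescence gave cytotoxicity after 18 hours at 37 degrees C. The cells were HepG2 CAGA-GFP in 1% FBS DMEM, stimulated with 500 pg/mL TGF-beta after compound addition. %Activity was normalised to no-cell wells (complete cell-killing) and DMSO (no toxicity), and curves were fitted and classified.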
TGFb inhibitor: TGF-b pathway inhibition | HepG2 CAGA-GFP TGF-b/SMAD3 reporter, GFP fluorescence, 18 h; TGF-beta stimulated, 500 pg/mL final | Potency, µM (doses to about 46.1 µM), for the others: at the highest dose activity, negative = inhibition, most hits filed as inhibitors | actives 1.2% (n = 410,000); also: potency is read from the fitted curve at half-maximal effect; % is scaled to controls: 0 for no effect and ±100 for the full control effect; nearly all actives have a fitted effect of over 65% in size
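HEPG2 CAGA-GFP reporter cells (1000/well, DMEM with 1% FBS) received compounds, then recombinant TGF-beta at 500 pg/mL final for 18 hours at 37 degrees C. Per-cell GFP summed per well was normalised to unstimulated and stimulated DMSO controls before curve fitting.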
IL-1B inflam inh: inhibitors of inflammasome signaling (IL-1 beta secretion); THP-1 LPS/ATP IL-1B secretion, AlphaLISA, 16 h; stronger effect = lower value; activity change, % at 57.5 µM; actives 4.7% (n = 360,000); AID 743279; in the data active = activity change below about -50%; inconclusive = mostly about -30% to -49%; also: % is scaled to controls: 0 for no effect and ±100 for the full control effect
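Secreted IL-1B measured by AlphaLISA bead assay after 16 h compound exposure of THP-1 cells; compounds (final up to 57.5 uM) added 1 h before LPS (250 ng/mL) and ATP (1.25 mM) stimulation; lower signal means less secretion.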
The depositor's hits bear a star; i = inactive; ? = inconclusive; / = no result given; [ ] = dose if it differs, or a comment. Unless noted, calls follow the shape of the dose curve; as a rule, active = well fitted curve in the direction sought with a large enough effect; inconclusive = small, poorly fitted or top-dose-only effect, or another doubt; inactive = no such curve, though single readings can be large; an effect the other way counts as inactive or inconclusive.

SMILES	TDP1 cell noCPT	TDP1 inh	TDP1 cell CPT	HepG2 tox	TGFb inhibitor	IL-1B inflam inh
Cc1ccnc(NS(=O)(=O)c2cnc(Cl)c(Br)c2)c1	-17%	3%	-24%	-28%	4%	-92*
CC(NC(=O)c1cccc(S(=O)(=O)N2CCCCCC2)c1)c1ccccc1 (configuration not stated)	?	0%	?	-19%	-10%	-7
CCCCOC(=O)CSC1=C(C#N)C(c2cccnc2)C(C(=O)OCC)=C(c2ccccc2)N1 (configuration not stated)	?	-5%	?	-6%	-3%	-27
COc1c(-c2ccc(O)cc2)oc2cc(O)cc(O)c2c1=O	?	/	?	-11%	27%	58
O=C(NCc1ccccc1)C1CCC(CNS(=O)(=O)c2ccc(Br)s2)CC1 (configuration not stated)	-22%	2%	-28%	-20%	-30%	/
CCc1nc(OCC(=O)c2ccccc2)c(C#N)c2c1COC(C)(C)C2	18µM*	-1%	?	0%	-29%	-8
O=C(/C=C/c1ccc(Cl)cc1)N(c1ccccn1)C1CCCCC1	21µM*	2%	?	1%	-6%	-57*
CCOC(=O)c1[nH]cnc1C(=O)NC1CCN(C(=O)OC(C)(C)C)CC1	-16%	1%	-5%	1%	?	25
COc1ccc(CCN(C)Cc2c(O)ccc3cc(Br)ccc23)cc1OC	-23%	/	?	-25%	?	-94*
Cc1cccn2c(=O)c(C=NCCO)c(NCc3ccco3)nc12	-15%	0%	-17%	-9%	0%	54
CCN(CC)S(=O)(=O)c1ccc2c(c1)N(CC(=O)Nc1ccc(F)cc1)C(=O)CO2	?	3%	-28%	-7%	/	/
CCOc1ccccc1C(=O)Nc1cc(C)ccc1NC(=O)c1ccco1	-5%	2%	?	-4%	0%	-12
O=C1Nc2ccccc2Oc2cc([N+](=O)[O-])cc(Oc3ccccc3)c21	?	3%	?	-53%	?	8
CCOC(=S)SCc1cn2ccccc2n1	-14%	7%	0%	-82%	0%	?
CC(C)C(CCNC1CCN(C)CC1)c1ccc(Cl)cc1 (configuration not stated)	3.3µM*	/	4.6µM*	-103%	?	-52*
COc1cc(NC(=O)c2ccno2)cc(C(=O)Nc2cccc(C(F)(F)F)c2)c1	16µM*	5%	?	-24%	-29%	-6
O=C(NCCc1ccc(F)cc1)c1cc(=O)c2ccccc2o1	?	2%	3%	-16%	?	4
Cc1ccc(C(C)C)c(OCC(=O)NNCC(=O)Nc2cccc(F)c2)c1	15µM*	1%	15µM*	-57%	?	?
Cc1ccc(C(=O)NCCc2csc(-c3cccc(F)c3)n2)cc1C	-19%	3%	-26%	5%	9%	/
CC(C)Sc1nc2sc3c(c2c2nnc(SCC(=O)NCc4ccco4)n12)CCCC3	18µM*	5%	?	0%	28%	-19
O=C(NCCC1=CCCCC1)c1c(O)nc2sccn2c1=O	?	-8%	?	1%	2%	11
CC1=C(C)C(=O)C(C(CCCCCC(=O)O)c2ccccc2)=C(C)C1=O (configuration not stated)	?	/	17µM*	/	/	/
Cc1nn(-c2ccccc2)c(N2CCCC2)c1/C=N/Nc1ccc(S(=O)(=O)Nc2ccccc2)cc1[N+](=O)[O-]	7.3µM*	3%	5.8µM*	-8%	-1%	33
CCN(CC)S(=O)(=O)c1ccc2oc(C(=O)N3CCCCCC3)c(C)c2c1	9.2µM*	2%	?	-24%	-5%	30
CC(=O)CC1(OC(C)=O)C(=O)N(C)c2ccccc21 (configuration not stated)	2.9µM*	5%	3.7µM*	-33%	?	?
SMILES	TDP1 cell noCPT	TDP1 inh	TDP1 cell CPT	HepG2 tox	TGFb inhibitor	IL-1B inflam inh
CCN(CC)CCN(C(=O)CCS(=O)(=O)c1ccccc1)c1nc2cc3c(cc2s1)OCO3	12µM*	5%	8.2µM*	-30%	?	?
COc1cccc(C(=O)Nc2ccc(NC(C)=O)cc2)c1	-14%	6%	19%	-14%	0%	24
Cc1c(C(=O)OCC2CCCCC2)[nH]c2c1C(=O)CC(c1ccc(Cl)cc1)C2 (configuration not stated)	-4%	0%	-13%	4%	-11%	/
COc1ccc(-c2ccc(NS(=O)(=O)c3cc(C)c(C)cc3C)cc2)nn1	?	5%	21µM*	-24%	-12%	/
COc1cccc(N2CCN(C(=O)c3ccc(CS(=O)c4ccc(C)cc4)o3)CC2)c1 (configuration not stated)	0.52µM*	4%	0.58µM*	-14%	-29%	31
CCOC(=O)CSc1nnc(-c2ccccc2OC)o1	-2%	-1%	0%	1%	-14%	23
CCC[C@@H]1C[C@@H](C(=O)N[C@@H]([C@H]2O[C@H](SC)[C@H](OP(=O)(O)O)[C@@H](O)[C@H]2O)[C@H](C)Cl)N(C)C1	-4%	/	-5%	/	/	/
N#Cc1nc(COc2ccc(-c3ccccc3)cc2)oc1NCCCN1CCOCC1	23µM*	4%	23µM*	-43%	7%	?
COc1c(O)cc2c(c1O)C(=O)CC(c1ccccc1)O2 (configuration not stated)	/	1%	/	/	/	/
Cc1ccc(-c2csc(NC(=O)c3cccc(S(=O)(=O)N4CCN(C)CC4)c3)n2)cc1	18µM*	1%	?	-24%	-25%	15
COc1cc(-c2cnc3c(NC(C)=O)cc(-c4ccccc4CN(C)C)cn23)cc(OC)c1OC	18µM*	/	23µM*	-26%	-5%	63
N#Cc1ccc(CSc2nnc(Cc3cccs3)n2Cc2ccco2)cc1	?	-9%	?	0%	-11%	-12
Cc1ccc(C=NNc2ccc([N+](=O)[O-])cn2)cc1	-28%	/	?	-15%	3%	-10
Cc1cc(C)c(S(=O)(=O)c2ccccc2C)c(OCC(C)(C)C)n1	9.2µM*	1%	10µM*	0%	?	-24
COc1cc(OC)c(CN2CCc3c([nH]c4ccccc34)C2)cc1Br	?	/	?	-62%	?	0
